From PubChem BioAssay AID1220 (Sanford-Burnham Center for Chemical Genomics, 2008)
About 1,300 (0.68%) of roughly 190,000 compounds were called active. The entries come from a sample that favours actives as a whole. Values without a mark were called inactive. Cut-off read from the data, not from the text of the source: active = inhibition above about 50%; inactive = the rest.

Each compound was assayed against Mannose-6-phosphate isomerase (Homo sapiens) (UniProt P34949) (assay: MPI inhibition at elevated mannose 6-phosphate – biochemical, fluorescence intensity, high mannose 6-phosphate, primary screen (AID 1220)). Conditions: recombinant PMI enzyme, coupled fluorescence intensity; at 20 µM; active compounds read high.
Chain of Mannose-6-phosphate isomerase (Homo sapiens) (P34949 whole entry, looked up): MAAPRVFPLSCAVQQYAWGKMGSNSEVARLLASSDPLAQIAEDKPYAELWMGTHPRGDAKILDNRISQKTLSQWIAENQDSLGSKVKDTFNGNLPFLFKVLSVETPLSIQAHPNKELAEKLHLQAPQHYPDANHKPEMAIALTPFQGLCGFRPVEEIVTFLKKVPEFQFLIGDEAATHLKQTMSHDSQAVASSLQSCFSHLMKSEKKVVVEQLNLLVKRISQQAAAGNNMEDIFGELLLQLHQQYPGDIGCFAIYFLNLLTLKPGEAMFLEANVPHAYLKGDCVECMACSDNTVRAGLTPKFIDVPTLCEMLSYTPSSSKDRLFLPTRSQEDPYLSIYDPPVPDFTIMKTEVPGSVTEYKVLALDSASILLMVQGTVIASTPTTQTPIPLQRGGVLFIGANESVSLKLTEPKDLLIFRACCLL
`CCc1nnc(NC(=O)CSc2nnc(COc3ccc(C)cc3)n2-c2ccccc2)s1` gave an inhibition of 8%.
`CCOCCCN1CN(Cc2ccccc2)CNC1=S` gave an inhibition of -6.2%.
With `c1ccc(OCCCc2nc(-c3cccnc3)no2)cc1` the inhibition was -2.4%.
`C=CCNC(=O)CN(c1ccccc1OCC)S(=O)(=O)c1ccc(C)cc1` was tested, and the inhibition was 9.1%.
`COc1ccccc1N=C(C)C1=C(O)CSC1=O` was tested, and the inhibition was 54.1% (active).
With `O=C(Nc1ccccc1Br)c1c(F)cccc1Cl` the inhibition was -8.7%.
`COc1ccccc1CN1CCCCC1C(=O)O` (stereo not given) was tested, and the inhibition was -6.1%.
For `CN(C1=C(NC(=O)c2ccc(Cl)cc2)C(=O)c2ccccc2C1=O)c1ccccc1`, the inhibition was 25.2%.
In the case of `Oc1ccc(Cn2ccnc2)c2cccnc12`, the inhibition is reported as 7.4%.
Compound `O=C(Nc1ccc(F)cc1)Nc1cc(OCC(F)(F)F)cc(OCC(F)(F)F)c1` has an inhibition of 8.1%.
`CC(=O)c1cc2c(cc1N/C(=N/S(=O)(=O)c1ccc(C)cc1)c1ccc(Cl)cc1)OCO2` showed an inhibition of 7.7%.
`O=C(NC(=S)Nc1cccc2cnccc12)c1ccccc1` was tested, and the inhibition was 54.7% (active).
In the case of `CCc1ccccc1NC(=O)c1cccc(Oc2ccc([N+](=O)[O-])cc2Cl)c1`, the inhibition is reported as 6.1%.
`O=C1CC(C(=O)N(c2ccccc2)C(C(=O)NC2CCCC2)c2ccncc2)CS1` (stereo not given) showed an inhibition of 0.6%.
In the case of `Cc1ccc(OCC(O)CN2C(=O)NC(C)(C)C2=O)cc1` (stereo not given), the inhibition is reported as 5.5%.
Compound `O=C(CSc1nnnn1CCCO)Nc1ccc2c(c1)OCO2` has an inhibition of -12.3%.
For `CCN(CC)S(=O)(=O)c1cccc(C(=O)N/N=C/c2cccc(O)c2O)c1`, the inhibition was 53.1% (active).
In the case of `CCSc1nnc(NC(=O)C2CC(=O)N(Cc3ccc(C)cc3)C2)s1` (stereo not given), the inhibition is reported as -13.3%.
`Cc1c(N=c2scc(-c3ccccc3)n2C)c(=O)n(-c2ccccc2)n1C` was tested, and the inhibition was -10.5%.
For `CCN1/C(=C/c2cc[n+](C)cc2)C=Cc2cc(C)ccc21`, the inhibition was 66.7% (active).
Work on `COc1ccc(NC(=O)c2ccco2)cc1S(=O)(=O)N1CCOCC1` yielded an inhibition of -7.3%.
In the case of `O=C(Nc1ccccc1NC(=O)C1CCCO1)c1ccco1` (stereo not given), the inhibition is reported as 51.8% (active).
For `O=C(NCCC1=CCCCC1)C(=O)NCC(c1ccco1)N1CCN(c2ccc(F)cc2)CC1` (stereo not given), the inhibition was 2.7%.
For `O=C(O)c1cccc(N2C(=O)/C(=C/c3ccc(SCc4ccc(Cl)cc4)o3)SC2=S)c1`, the inhibition was 67.9% (active).
Compound `COCCN=c1scc(-c2cc(OC)c(OC)c(OC)c2)n1/N=C/c1c(C)[nH]c2ccccc12` has an inhibition of 13.7%.
`CC(SC1CCCC1)C(=O)Nc1ccnn1C(C)C` (stereo not given) gave an inhibition of -2.4%.
With `O=C(COC(=O)CCc1ccccc1)Nc1cc(S(=O)(=O)N2CCOCC2)ccc1N1CCCC1` the inhibition was 7.1%.
`COc1ccc(C(=O)Cn2c(Br)nc3c2c(=O)n(C)c(=O)n3C)cc1` was tested, and the inhibition was -3%.
Compound `CCOC(=O)c1ccc(S(=O)(=O)Nc2ccc3cn[nH]c3c2)cc1` has an inhibition of 24.1%.
`O=c1cc(CO)oc(C(Nc2cccc([N+](=O)[O-])c2)c2ccccn2)c1O` (stereo not given) was tested, and the inhibition was 28.5%.
With `Cc1ccc(OCC(=O)c2cc(C)c(C)cc2C)c([N+](=O)[O-])n1` the inhibition was 4.2%.
`CC(C)CCNC(=O)C(c1ccc(O)cc1)N(Cc1cccs1)C(=O)C1COc2ccccc2O1` (stereo not given) gave an inhibition of 9.3%.
Compound `CCOC(=O)Cc1csc(NC(=O)NC2(C(F)(F)F)Oc3ccc(Cl)cc3O2)n1` (stereo not given) has an inhibition of 47.9%.
`Cc1cc(C)c(S(=O)(=O)n2nc(C)c(Br)c2C)c(C)c1` gave an inhibition of -6.9%.
`O=C(O)C1CN(c2nc(Cl)ccc2[N+](=O)[O-])C1` showed an inhibition of 47.3%.
For `COc1ccc(S(=O)(=O)N2CCc3ccccc32)cc1NC(C)=O`, the inhibition was 1.8%.
With `Cc1cccc(C)c1-n1cccc1/C=C1\SC(=S)N(c2cccc(C(=O)O)c2)C1=O` the inhibition was 3%.
With `Cc1cc(NC(=O)NC2(C(F)(F)F)Oc3ccc(Cl)cc3O2)no1` (stereo not given) the inhibition was 12.7%.
With `CCC12CN3CC(CC)(CN(C1)C3c1c(O)ccc3ccccc13)C2=O` (stereo not given) the inhibition was 27.9%.
`Oc1c(Cl)cc(Cl)cc1C=Nc1ccc2c(c1)OCCO2` showed an inhibition of 25%.
Compound `COc1ccc(NS(=O)(=O)c2cc(NC(=O)Cn3cnc4c3c(=O)n(C)c(=O)n4C)ccc2C)cc1` has an inhibition of 8.9%.
`CCCc1nc2c(sc3nc4c(cc32)COC(C)(C)C4)c(=O)n1CCN(CC)CC` gave an inhibition of -0.7%.
Work on `O=C(Cc1c[nH]c2ccccc12)NCc1ccccc1F` yielded an inhibition of 7.1%.
In the case of `NC(=S)Nc1cccc2cc3ccccc3cc12`, the inhibition is reported as -9%.
In the case of `CC1CCN(S(=O)(=O)c2cccc(C(=O)NCc3ccco3)c2)CC1`, the inhibition is reported as -3.8%.
In the case of `O=C(CCCN1C(=O)c2cccc3cccc(c23)C1=O)N1CCN(c2ncccn2)CC1`, the inhibition is reported as 10.1%.
`CCCCN(C(=O)NC(=O)Nc1cccc(C)c1C)S(C)(=O)=O` was tested, and the inhibition was -3.7%.
For `N#Cc1cccc(N=Cc2c(O)ccc3ccccc23)c1`, the inhibition was 64.6% (active).
With `CC1CCN(S(=O)(=O)Cc2ccccc2Cl)CC1` the inhibition was 56.9% (active).
`COc1ccc(CC(=O)Nc2ccc(OC)c(NC(=O)c3ccco3)c2)cc1` showed an inhibition of 11.2%.
With `COc1cc(NC(=O)CSc2c3c(nc4ccccc24)CCC3)cc(OC)c1OC` the inhibition was -3.7%.
With `CC12CN3CC(C)(CN(C1)C3c1ccc3ccccc3c1O)C2=O` (stereo not given) the inhibition was 53.1% (active).
For `Cc1cc(C)n2c(SCc3ccc(Cl)cc3Cl)nnc2n1`, the inhibition was -3.9%.
In the case of `CCOc1ccccc1NS(=O)(=O)c1c(C)noc1C`, the inhibition is reported as 54.2% (active).
`CCn1c(CNc2ccc(F)cc2)nnc1SCC(=O)Nc1ccccc1OC` showed an inhibition of 4%.
`Clc1ccc(CNc2ccccc2NCc2ccc(Cl)nc2)cn1` was tested, and the inhibition was 53.8% (active).
For `O=C1c2ccccc2-c2onc3ccc(NCc4ccco4)c1c23`, the inhibition was 58.1% (active).
`C/C(=C/C(=O)N1CCc2ccccc21)C(=O)O` gave an inhibition of 2.1%.
`COc1ccc(OCC(=O)N/N=C/c2ccsc2)cc1` showed an inhibition of 17.2%.
`COc1ccc(N2CCN(CC(=O)Nc3sccc3C#N)CC2)cc1` was tested, and the inhibition was 18.8%.
`CCc1nn(CC(=O)Nc2ccc(Br)c(C)c2)c(=N)s1` was tested, and the inhibition was -9.2%.
In the case of `COc1cc(OC)cc(C(=O)OCC(=O)Nc2ccc(N3CCCCC3)cc2)c1`, the inhibition is reported as -11.3%.
`C=CCn1c(=N)c(C(=O)OCC)cc2c(=O)n3cc(C)ccc3nc21` gave an inhibition of -2.4%.
Work on `Cc1cc(NC(=O)c2sc(Nc3ccc(F)c(Cl)c3)nc2N)no1` yielded an inhibition of -10.8%.
`COCCNC(=O)/C(C#N)=C/c1ccc(-c2ccc(OC)cc2[N+](=O)[O-])o1` showed an inhibition of 42.2%.
